40 compounds from PubChem BioAssay (EPA / NIEHS) can be followed below.

Calls of active or inactive are those of the source. How the source made its calls: active means hit-call score of the fitted dose curve at least 0.9, where 1 is the maximum; inactive means score below 0.9.

The experiment is described as follows: ATG_M_06_CIS: Attagene CIS-FACTORIAL HepG2 Assay for M06 Transcription Factor (Internal Marker) (AID 2282950). As to conditions: HepG2 Attagene CIS-FACTORIAL M06 internal marker reporter; actives raise or lower the signal. The protocol:
ATG_CIS is a cell-based, multiplexed-readout assay that uses HepG2, a human liver cell line, with measurements taken at 24 hours after chemical dosing in a 24-well plate.ATG_M_06_CIS is one of 52 assay component(s) measured or calculated from the ATG_CIS assay. It is designed to make measurements of mRNA induction, a form of inducible reporter, as detected with fluorescence intensity signals by Reverse transcription polymerase chain reaction (RT-PCR) and Capillary electrophoresis technology.Data from the assay component ATG_M_06_CIS was analyzed into 1 assay endpoint. This assay endpoint, ATG_M_06_CIS, was analyzed with bidirectional fitting relative to DMSO as the negative control and baseline of activity. Using a type of inducible reporter, measures of mRNA for gain or loss-of-signal activity can be used to understand the background control at the transcription factor-level as they relate to the gene . Furthermore, this assay endpoint can be referred to as a secondary readout, because this assay has produced multiple assay endpoints where this one serves a background control function. To generalize the intended target to other relatable targets, this assay endpoint is annotated to the background measurement intended target family, where the subfamily is internal marker.
Human liver HepG2 cells are transiently transfected with multiple reporter transcription units (MRTUs) in 6-well plates using FuGene 6 reagent (Roche; 3 ml FuGene/1 mg DNA). The MRTU constructs are regulated by a cis-regulating element (promoter). […] A major difference between the CIS and TRANS system is that in CIS activities of endogenous TFs are measured, whereas the TRANS assay evaluates changes in activities of exogenous, chimeric NR-Gal4 proteins. […] At the end of 24 hour incubation, total RNA was isolated using TriZol reagent (Invitrogen). The isolated RNA is then reverse-transcribed using oligo(dT) primer and Mo-MLV reverse transcriptase (Invitrogen) with DNAse I (Ambion) treatment for 30 min. The one-tenth of the produced cDNA was amplified by PCR using Taq DNA polymerase (Invitrogen) and two reporter sequence-specific primers. The PCR products were fluorescently labeled by primer extension with 6-arboxyfluorescein (6-FAM) 5'-labeled reporter sequence-specific primer (2 min at 95 C, 20 s at 68 C and 10 min at 72 C) and these products were digested with 5U of HpaI (New England Biolabs) for 2h at 37 C. The fragments were purified using Qiaquick PCR columns (Qiagen), analyzed on an ABI 3130xL genetic analyzer (Applied Biosystems) with peak positions identified by using a set of X-rhodamine (ROX)-labeled MapMarker1000 molecular weight standards (BioVentures). The raw capillary electrophoresis data was processed using Attagraph software (Attagene).
As for `COc1nc(C)nc(NC(=O)NS(=O)(=O)c2ccccc2Cl)n1`, the result was inactive.

For the compound `CCNc1nc(Cl)nc(NCC)n1`, the call was inactive.

Consider `CCCCNC(=O)n1c(NC(=O)OC)nc2ccccc21`, for which the call was inactive.

Consider `CCCC1COC(Cn2cncn2)(c2ccc(Cl)cc2Cl)O1` (stereo not given), for which the result was inactive.

Turning to `COc1ccc(C(c2ccc(OC)cc2)C(Cl)(Cl)Cl)cc1`, the compound was classed as inactive.

As to `Cc1c(F)c(F)c(COC(=O)C2C(/C=C(\Cl)C(F)(F)F)C2(C)C)c(F)c1F` (stereo not given), the result was inactive.

In the case of `CCON=C(CC)C1=C(O)CC(c2c(C)cc(C)cc2C)CC1=O` (stereo not given), the call was inactive.

Consider `COC(=O)C=C(C)OP(=O)(OC)OC`, for which the outcome was inactive.

With `CCCCOC(=O)c1ccccc1C(=O)OCCCC`, the compound was classed as inactive.

On to `Oc1ccccc1-c1ccccc1`, for which the compound was called inactive.

On to `CC(C)(C)c1ccc(CSc2cnn(C(C)(C)C)c(=O)c2Cl)cc1`, for which the compound was classed as inactive.

Consider `N#Cc1nn(-c2c(Cl)cc(C(F)(F)F)cc2Cl)c(N)c1S(=O)C(F)(F)F` (stereo not given), for which the result was inactive.

`COc1nc(NC(C)C)nc(NC(C)C)n1`: the result was inactive.

As to `Fc1ccc(Oc2ccnc3cc(Cl)cc(Cl)c23)cc1`, the compound was called inactive.

Regarding `CNC(=O)ON=CC(C)(C)SC`, the result was inactive.

Consider `CC(C)Oc1cc(-n2nc(C(C)(C)C)oc2=O)c(Cl)cc1Cl`, for which the compound was classed as inactive.

For `CCOc1cc(Oc2ccc(C(F)(F)F)cc2Cl)ccc1[N+](=O)[O-]`, the compound was called inactive.

Regarding `COP(=S)(OC)Oc1nc(Cl)c(Cl)cc1Cl`, the outcome was inactive.

In the case of `CC1=C(C(=O)Nc2ccccc2)SCCO1`, the outcome was inactive.

As to `C=CCC1=C(C)C(OC(=O)C2C(C=C(C)C)C2(C)C)CC1=O` (stereo not given), the compound was called inactive.

Take `CCOC(=O)C(Cl)Cc1cc(-n2nc(C)n(C(F)F)c2=O)c(F)cc1Cl` (stereo not given): the compound was called inactive.

Regarding `CCc1nn(C)c(C(=O)NCc2ccc(C(C)(C)C)cc2)c1Cl`, the result was inactive.

As for `CCCCC(CC)COC(=O)c1ccccc1C(=O)OCC(CC)CCCC` (stereo not given), the call was inactive.

Take `CN(C)C(=S)SSC(=S)N(C)C`: the compound was classed as inactive.

For `CS/C(C)=N/OC(=O)N(C)SN(C)C(=O)O/N=C(\C)SC`, the compound was called inactive.

For `OC(c1ccc(Cl)cc1)(c1cncnc1)c1ccccc1Cl` (stereo not given), the result was inactive.

Regarding `COC(=O)c1ccccc1C(=O)OC`, the call was inactive.

On to `CCCN(CCC)c1c([N+](=O)[O-])cc(S(N)(=O)=O)cc1[N+](=O)[O-]`, for which the compound was called inactive.

As for `Cc1ccc(-c2c(Cl)nc(C#N)n2S(=O)(=O)N(C)C)cc1`, the call was inactive.

As to `CO/C=C(/C(=O)OC)c1ccccc1Oc1cc(Oc2ccccc2C#N)ncn1`, the result was inactive.

Regarding `CNC(=S)S`, the result was inactive.

With `N#Cc1cc(Br)c(O)c(Br)c1`, the result was inactive.

For the compound `C#CCOS(=O)OC1CCCCC1Oc1ccc(C(C)(C)C)cc1` (stereo not given), the outcome was inactive.

With `COc1cnc(OC)n2nc(NS(=O)(=O)c3c(OCC(F)F)cccc3C(F)(F)F)nc12`, the compound was called inactive.

In the case of `COC(=O)N(OC)c1ccccc1COc1ccn(-c2ccc(Cl)cc2)n1`, the result was inactive.

On to `CC1COC(Cn2cncn2)(c2ccc(Oc3ccc(Cl)cc3)cc2Cl)O1` (stereo not given), for which the result was inactive.

Take `Cc1cc(Cl)ccc1OCC(=O)O`: the result was inactive.

Regarding `COP(N)(=O)SC` (stereo not given), the result was inactive.

Turning to `COC(=O)C(C)Oc1ccc(Oc2ccc(Cl)cc2Cl)cc1` (stereo not given), the compound was classed as inactive.

As for `O=C(Nc1ccccc1)Nc1ccnc(Cl)c1`, the compound was called inactive.
